VP16 counter = VP16 counterscreen qHTS for inhibitors of ROR gamma transcriptional activity; Drosophila S2 Gal4-VP16 UAS-luciferase, luminescence, 20 h; Potency, µM (top dose mostly 53.6 µM), without a hit: top-dose activity, negative = inhibition, most hits filed as inhibitors; actives 3.5% (n = 310,000);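 also: Gal4-VP16 expression switched on by copper sulfate through the metallothionein promoter; nearly all actives have a fitted effect of over 50% in size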
ALDH1A1 block = qHTS Assay for Inhibitors of Aldehyde Dehydrogenase 1 (ALDH1A1); Aldehyde dehydrogenase 1A1 (Homo sapiens), P00352; Purified ALDH1A1, NADH fluorescence, propionaldehyde substrate; Potency, µM (titrated, usually from 75.3 µM), without a hit: at the top dose activity, negative = inhibition, most hits filed as inhibitors; actives 7.3% (n = 220,000); AID 1030, 2008; active = well fitted inhibition curve with a large enough effect, not every such curve was filed as active; inconclusive = small, poorly fitted or top-dose-only effect, or another doubt; inactive = no such curve, though single readings can be large or run the other way;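 also: plate controls were no enzyme wells and a reference inhibitor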
Sfp inh = qHTS Assay for Inhibitors of Bacillus subtilis Sfp phosphopantetheinyl transferase (PPTase); Biochemical Sfp PPTase activity, qHTS; Potency, µM, for the others: largest response in the series, negative = inhibition, hits mostly inhibitors; actives 3.5% (n = 310,000); AID 1490, 2009;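 also: the enzyme is Sfp with the accession as filed and its product quenches rhodamine fluorescence; 0% = enzyme reaction without inhibitor and -100% = no enzyme wells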
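Buffer: 50 mM Hepes-Na pH 7.6, 10 mM MgCl2, 0.01% Nonidet P-40, 0.01% BSA. Enzyme 15 nM, pre-exposed to compound 15 min; substrates then added and fluorescence change tracked over 30 min.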
RORg inh = qHTS for inhibitors of ROR gamma transcriptional activity; Drosophila S2 Gal4-RORgamma UAS-luciferase reporter, 20 h; Potency, µM (doses to about 53.6 µM), for inactives: top-dose activity change, negative = inhibition, usual class: inhibitors; actives 5.4% (n = 310,000); also: nearly all actives have a fitted effect of over 60% in size
Target sequence (P51450 whole entry, looked up, the tested form may be a part): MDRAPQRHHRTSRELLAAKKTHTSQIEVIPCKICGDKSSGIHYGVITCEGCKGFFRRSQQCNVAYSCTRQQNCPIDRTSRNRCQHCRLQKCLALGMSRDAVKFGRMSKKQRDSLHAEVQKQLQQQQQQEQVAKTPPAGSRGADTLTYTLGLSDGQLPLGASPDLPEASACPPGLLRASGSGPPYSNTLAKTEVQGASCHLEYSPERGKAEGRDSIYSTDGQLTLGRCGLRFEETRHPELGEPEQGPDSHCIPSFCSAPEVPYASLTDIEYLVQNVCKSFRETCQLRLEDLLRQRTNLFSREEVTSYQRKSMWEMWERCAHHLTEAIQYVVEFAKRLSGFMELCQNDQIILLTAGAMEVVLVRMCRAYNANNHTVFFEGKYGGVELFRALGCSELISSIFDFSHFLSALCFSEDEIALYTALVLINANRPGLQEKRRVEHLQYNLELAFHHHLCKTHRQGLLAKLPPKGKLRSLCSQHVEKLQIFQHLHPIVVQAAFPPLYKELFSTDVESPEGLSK
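Drosophila S2 cells stably expressing Gal4-DBD/mouse RORγ fusion under metallothionein promoter plus UAS-luciferase; compound 1 h, then 700 uM CuSO4 induction for 20 h at ambient temperature; inhibition read as reduced luminescence.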
PLK1 PBD inh = qHTS for Inhibitors of PLK1-PDB (polo-like kinase 1 - polo-box domain): Primary Screen; Plk1 PBD binding of FITC phosphopeptide, fluorescence polarization; AID 720504, 2013; Potency, µM, inactives show max response, negative = inhibition, hits mostly inhibitors; actives 2.8% (n = 360,000); also: series mostly up to about 57 µM; nearly all actives have a fitted effect of over 65% in size
Active calls of the source: *; u = inconclusive; x = no result shown; [ ] = remark or other dose. The list is not random: actives were taken first. Their share in the collection is about 12%. Unless noted, calls follow the shape of the dose curve; as a rule, active = well fitted curve in the direction sought with a large enough effect; inconclusive = small, poorly fitted or top-dose-only effect, or another doubt; inactive = no such curve, though single readings can be large; an effect the other way counts as inactive or inconclusive. Unless noted, % is scaled to controls: 0 for no effect and ±100 for the full control effect; potency is read from the fitted curve at half-maximal effect.

SMILES	VP16 counter	ALDH1A1 block	Sfp inh	RORg inh	PLK1 PBD inh
c1ccc(Cc2nnc3sc(-c4cccnc4)nn23)cc1	2%	11µM*	u	-7%	30µM*
CCNC(=O)NC(=O)C(C)OC(=O)CCCc1nc2ccccc2s1 (centres undefined)	-25%	4%	-1%	-21%	-2%
CC(=O)c1cc(NC(=O)c2ccc([N+](=O)[O-])cc2)c(=O)oc1C	u	u	16µM*	u	-9%
O=C(O)/C=C/C(=O)Nc1ccc(-c2ccccc2)cc1	0%	3.2µM*	3%	-20%	-6%
Cc1noc2c1C(c1ccc(N(C)C)cc1)C1=C(CC(C)(C)CC1=O)N2 (centres undefined)	8%	22µM*	-4%	-11%	1%
CCCCC1(C)NC(=O)N(CC(=O)Nc2ccc(S(=O)(=O)N3CCOCC3)cc2)C1=O (centres undefined)	5%	3.2µM*	-3%	u	-3%
COc1cc(C[C@@H](C)[C@@H](C)Cc2ccc(O)c(OC)c2)ccc1O	x	x	x	x	-3%
Cc1ccc(-c2csc(N)n2)s1	-18%	u	35µM*	-43%	-23%
CS(=O)(=O)c1ccc(-c2nnc(NC(=O)c3ccco3)o2)cc1	x	x	x	x	-5%
O=C1N/C(=N\N=C\c2cccs2)SC1Cc1cccc(Cl)c1 (centres undefined)	0.71µM*	-8%	-5%	0.5µM*	2%
COCC1=C2c3ccccc3[C@H](C[N+](=O)[O-])C(C(=O)OC)(C(=O)OC)CC2C2C(=O)N(c3ccccc3)C(=O)C2C1 (some centres undefined)	4%	10%	-9%	-11%	x
CC(C)CCC[C@](C)(O)c1ccc(C(=O)O)cc1O	x	x	x	x	-2%
CC(C)(C)NC(=S)NC(C)(C)C	u	x	16%	11µM*	-1%
COC(=O)C1=C[C@@H](C(=O)OC)C2C3=C(C(=O)[C@@]2(C)NC(=O)c2ccccc2)[C@H](C)n2c(=O)n(C)c(=O)n2[C@@H]3C1 (some centres undefined)	8%	x	22%	-9%	x
O=C(CSc1nnnn1Cc1ccccc1)c1ccccc1	17%	u	-21%	u	-8%
CCCCCCCCN1C(=O)[C@H](CC(=O)NCCC(C)C)C[C@@]2(C(=O)OC)CCCCC=C12	x	x	x	x	0%
CC(OC(=O)CCCSc1nc2ccccc2s1)C(=O)NC(N)=O (centres undefined)	4µM*	-1%	-11%	4.5µM*	-7%
Cn1c(=O)c([N+](=O)[O-])c(NCCc2ccccc2)c2ccccc21	0%	-8%	-15%	9%	4%
CCN(CC)c1ccc(C(=S)NC2CCCCC2)cc1	14µM*	7.9µM*	32µM*	8.9µM*	24µM*
Cn1c(NC(=O)c2ccc(F)cc2)nc2ccccc21	1.3µM*	x	14%	0.45µM*	5%
Cc1ccc(OCc2nc(C#N)c(N3CCN(Cc4ccccc4)CC3)o2)cc1	3%	2%	2%	u	27µM*
CCOC(=O)[C@]12CCCC=C1N(CCC1=CCCCC1)C(=O)[C@H](CC(=O)NCc1ccccc1)C2	x	x	x	x	-2%
C#CCOCC1CN(C)C(=O)O1 (centres undefined)	x	x	x	x	-9%
CC1ON=C(c2ccccn2)N(Cc2ccc3c(c2)OCO3)C1=O (centres undefined)	x	x	x	x	4%
Cc1nc(C(F)(F)F)ccc1C(=O)N1CCC1(C)C(=O)NS(=O)(=O)c1ccc(C#N)cc1 (centres undefined)	x	x	x	x	-5%
SMILES	VP16 counter	ALDH1A1 block	Sfp inh	RORg inh	PLK1 PBD inh
N#CCCN(C(=S)NC(=O)c1cccs1)c1ccccc1F	x	x	x	x	19µM*
Cc1[nH]nc2c1C(=O)CCC2	-2%	12%	14%	-6%	7.5µM*
Cc1ccccc1Nc1oc(-c2ccccc2)nc1-c1ccccc1F	-4%	2%	-9%	-5%	x
COc1ccc(C(=O)NC(=S)Nc2cccc3nc(C)ccc23)cc1OC	0%	x	-18%	u	-16%
Cc1oncc1-c1cn2ccccc2n1	-2%	u	9%	20%	-4%
COc1ccc(C(=O)Nc2sc(C(=O)N(C)C)c(C)c2C#N)cc1[N+](=O)[O-]	16µM*	u	-13%	u	-9%
COc1cccc(Nc2nc(NCCO)c3ccccc3n2)c1	u	15%	20µM*	u	5%
Cn1ccnc1SCC(=O)c1cccc(Br)c1	-2%	u	-3%	-3%	u
O=C(O)c1ccccc1C(=O)Nc1cc2c(cc1Br)-c1ccccc1C2=O	x	5%[13.5 µM]	x	x	x
O=C1COc2ccc(C(=O)COC(=O)Cn3cnc4ccccc43)cc2N1	-8%	28µM*	u	u	-12%
O=C(/C=C(\O)c1ccccc1)C(=O)NNC(=O)c1ccccc1	u	x	19%	u	-2%
Cc1nc(S(=O)(=O)c2ccc(Cl)cc2)c(NCc2ccccc2)o1	-6%	u	-17%	-1%	1%
Cc1cccc(NC(=S)N(Cc2cccs2)Cc2cc3cc(C)cc(C)c3[nH]c2=O)c1	-14%	21%	-9%	15%	4%
COc1ccc(OCCNC(=O)c2ccc3nc(C)c(N(C)Cc4ccc(NC(C)=O)cc4)n3c2)cc1	x	x	x	x	4%
CSc1sc(C)cc1C1C(C#N)=C(N)N(c2cccnc2)C2=C1C(=O)CC(C)(C)C2 (centres undefined)	-5%	7%	22%	20%	-4%
COc1cccc(-c2cc(C(=O)O)no2)c1	-3%	0.56µM*	2%	6%	-18%
O=S1(=O)N=C2CCCCCN2C(c2ccc(F)cc2)N1 (centres undefined)	-23%	4%	-2%	-18%	1%
COc1ccc(CNC(=O)c2ccc(-n3ccnc3)c3ccoc23)cc1OC	x	x	x	x	-6%
S=C1NCCc2ccccc2C1c1ccccc1 (centres undefined)	0.16µM*	-7%	-20%	0.22µM*	-10%
O=C(Cc1ccsc1)Nc1cc(F)ccc1F	14%	x	12%	-7%	-3%
O=C(CCn1ccc2cc(S(=O)(=O)N3CCCC3)ccc21)NCc1cccc(F)c1	7%	x	7%	7%	7.5µM*
O=C(/C=C\C=C/c1ccc2c(c1)OCO2)N1CCCCC1	-4%[17 µM]	u	13%	0%[16.9 µM]	x
CN1CCN(/C=N/c2c(C#N)cnn2-c2ccccc2)CC1	1%	6%	7%	-45%	27µM*
COc1cc(/C(C)=N/NC(=O)CSc2nncn2C)ccc1OCc1ccccc1Cl	3%	5µM*	-7%	u	-2%
C[C@H](NC(=O)c1ncn2c1C(=O)N(C)CC2)C(=O)OC(C)(C)C	x	x	x	x	-11%
COc1ccc(C2C(=O)c3ccccc3C2=Nc2ccc(Br)cc2)cc1 (centres undefined)	3%	28µM*	1%	u	-9%
CCC(C)c1ccc(S(=O)(=O)N2CCN(C(=O)CN3C(=O)NC(C)(C4CC4)C3=O)CC2)cc1 (centres undefined)	x	x	x	x	-1%

High-throughput results (PubChem BioAssay)
